This excerpt belongs to a sample that is enriched for hits.
IDE exosite inh: insulin-degrading enzyme (human) exo-site inhibition | P14735 | purified IDE, FL-6b probe fluorescence polarization; hits give low values | z-score at 20 µM | 17,000 tested, 6.3% active;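 active means z-score of -3 or lower, meaning strong loss of probe binding signal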;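 further: His-tagged human IDE residues 42-1019 made in E. coli with 30 nM FL-6b probe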
Target sequence (P14735 42-1019 limits assumed): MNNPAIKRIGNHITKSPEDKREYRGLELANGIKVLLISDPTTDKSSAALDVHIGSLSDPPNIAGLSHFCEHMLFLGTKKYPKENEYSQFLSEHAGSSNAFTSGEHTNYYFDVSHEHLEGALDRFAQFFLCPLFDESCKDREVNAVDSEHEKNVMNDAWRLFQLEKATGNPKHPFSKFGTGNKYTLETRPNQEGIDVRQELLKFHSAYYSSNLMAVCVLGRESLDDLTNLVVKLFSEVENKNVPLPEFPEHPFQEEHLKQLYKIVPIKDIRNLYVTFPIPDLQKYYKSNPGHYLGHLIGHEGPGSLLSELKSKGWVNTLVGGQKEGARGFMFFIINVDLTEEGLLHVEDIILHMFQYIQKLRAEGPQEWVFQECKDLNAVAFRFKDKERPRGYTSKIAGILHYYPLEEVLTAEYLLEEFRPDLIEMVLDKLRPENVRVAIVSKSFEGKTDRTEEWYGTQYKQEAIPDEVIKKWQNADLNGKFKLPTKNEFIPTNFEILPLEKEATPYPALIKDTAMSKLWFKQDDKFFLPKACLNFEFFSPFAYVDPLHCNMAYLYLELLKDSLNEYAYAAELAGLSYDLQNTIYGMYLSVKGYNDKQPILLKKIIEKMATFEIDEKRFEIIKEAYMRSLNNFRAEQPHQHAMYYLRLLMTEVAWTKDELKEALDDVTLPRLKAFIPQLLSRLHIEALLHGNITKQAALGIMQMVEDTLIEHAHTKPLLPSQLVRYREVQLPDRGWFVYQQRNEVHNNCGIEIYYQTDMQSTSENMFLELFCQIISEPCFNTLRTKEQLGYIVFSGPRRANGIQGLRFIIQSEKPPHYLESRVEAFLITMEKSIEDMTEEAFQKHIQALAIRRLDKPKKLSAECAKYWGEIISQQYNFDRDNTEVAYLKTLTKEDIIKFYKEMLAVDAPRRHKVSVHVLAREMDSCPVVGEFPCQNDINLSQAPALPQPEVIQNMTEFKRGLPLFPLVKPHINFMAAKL
Numbers without * were called inactive.

SMILES | IDE exosite inh
COCC(=O)Nc1ccc2c(c1)C(=O)N(C)[C@H]1CC[C@H](CC(=O)NC3Cc4ccccc4C3)O[C@H]1CO2 | -0.947
COCC(=O)N1CCCCN2[C@@H](CO)[C@@H](c3ccc(-c4ccccc4)cc3)[C@@H]2C1 | 1.32
O=C(c1ccc2c(c1)OCO2)N1CC(=O)N2[C@H](CO)[C@@H](c3ccc(C#CC4CCCC4)cc3)[C@@H]2C1 | 2.46
COc1cccc(-c2ccc(C3[C@H]4CNC[C@@H]3N4C(=O)Nc3ccccc3Cl)cc2)c1 (stereo not given in full) | -1.83
COc1ccc(S(=O)(=O)Nc2cccc3c2O[C@H](CN(C)CC2CCCCC2)[C@H](C)CN([C@H](C)CO)C3=O)cc1 | -0.924
OC[C@@H]1[C@H](c2ccc(-c3cccnc3)cc2)[C@H]2CN(Cc3ccccn3)CCCCN12 | -1.06
COc1ccc(C#Cc2ccc([C@@H]3[C@H]4CN(Cc5ccncc5)CCCCN4[C@H]3CO)cc2)cc1 | 4.88
COc1ccccc1C#Cc1ccc([C@H]2[C@@H](C#N)N(C(=O)C3CCC3)[C@@H]2CO)cc1 | -7.84*
C/C=C/c1ccc([C@H]2[C@@H](CNC(C)C)N(C(=O)c3ccccn3)[C@H]2CO)cc1 | 0.277
N#C[C@@H]1[C@@H](c2ccc(-c3ccncc3)cc2)[C@@H](CO)N1C(=O)Cc1ccccc1 | 2
CN(C)CC(=O)N[C@H]1CC[C@@H](CCNC(=O)C2CCC2)O[C@@H]1CO | 3.03
Cc1ccccc1-c1ccc([C@@H]2[C@H]3CN(C(=O)c4cccnc4)CC(=O)N3[C@H]2CO)cc1 | -19.7*
CN(C)CC(=O)N1[C@@H](CO)[C@@H]2c3ccccc3N(C(=O)Cc3ccccc3)C[C@@H]21 | 2.6
CC(=O)N1[C@H](CO)[C@H](c2ccc(-c3cccnc3)cc2)[C@H]1CNC(=O)C1CCC1 | 3.52
COc1ccc2c3c([nH]c2c1)[C@@H](CO)N(C(=O)NC1CCCC1)CC31CN(C(=O)Nc2cccc(F)c2)C1 | -0.588
O=C(C[C@H]1CC[C@@H]2[C@H](COC[C@@H](O)CN2Cc2ccc(Oc3ccccc3)cc2)O1)N1CCN(c2ccccc2)CC1 | 1.15
CCCC#Cc1ccc([C@@H]2[C@@H](CO)N3C(=O)CN(C(=O)Cc4cccnc4)C[C@@H]23)cc1 | -1.62
CCC(=O)N1CC2(C1)CN(Cc1cccc(Cl)c1)[C@@H](CO)c1[nH]c3cc(OC)ccc3c12 | -3.34*
C[C@@H]1CCCCO[C@@H](CN(C)C(=O)CCC(F)(F)F)[C@H](C)CN([C@H](C)CO)C(=O)c2cc(NC(=O)C3CCCCC3)ccc2O1 | -0.269
COCC(=O)NC[C@@H]1[C@@H](c2ccccc2)[C@@H](CO)N1C(C)=O | 5.07
O=C(C1CCOCC1)N1CC2(C1)[C@@H](c1ccccc1)[C@@H](CO)N2Cc1ccccc1F | 0.464
O=C(CN1CCOCC1)N1CC(=O)N2[C@H](C1)[C@H](c1ccc(C3=CCCCC3)cc1)[C@@H]2CO | -0.859
N#Cc1cccc(-c2ccc([C@@H]3[C@H](CO)N4CCCCN(S(=O)(=O)c5ccccc5)C[C@@H]34)cc2)c1 | -2.63
N#C[C@@H]1[C@@H](c2ccc(C#Cc3ccc(F)cc3)cc2)[C@H](CO)N1C(=O)C1CCCC1 | 5.4
COc1ccc(-c2ccc(C3[C@H]4CNC[C@@H]3N4S(=O)(=O)Cc3ccccc3)cc2)cc1 (stereo not given in full) | 0.067
SMILES | IDE exosite inh
COc1ccc(C#Cc2ccc([C@@H]3[C@H](CO)N4C(=O)CN(C(=O)c5ccccc5)C[C@@H]34)cc2)cc1 | 0.698
COc1ccccc1C#Cc1ccc([C@@H]2[C@H](C#N)N(C(=O)C3CCC3)[C@H]2CO)cc1 | -7.12*
O=C(Cc1cccnc1)N1CC(=O)N2[C@H](CO)[C@H](c3ccc(C#CC4CCCCC4)cc3)[C@@H]2C1 | -2.28
COc1ccccc1C#Cc1ccc([C@@H]2[C@@H](CO)N3CCCCN(C(=O)C4CCC4)C[C@@H]23)cc1 | -8.97*
COc1cccc(-c2ccc([C@H]3[C@@H](CO)N4CCCCN(S(=O)(=O)c5cn(C)cn5)C[C@H]34)cc2)c1 | -3.95*
CCCC#Cc1ccc([C@H]2[C@@H](CO)N3C(=O)CN(C(=O)Cc4cccnc4)C[C@H]23)cc1 | -2.97
Cc1ccc(CN2CC(=O)N3[C@H](CO)[C@@H](c4ccc(Br)cc4)[C@H]3C2)cc1 | 3.28
CS(=O)(=O)N1CC(=O)N2[C@H](CO)[C@@H](c3ccc(C#CC4CCCC4)cc3)[C@@H]2C1 | 3.71
Cc1cccc(S(=O)(=O)N2[C@@H]3CNC[C@H]2C3c2ccc(-c3ccccc3C)cc2)c1 (stereo not given in full) | -3.97*
O=C(Nc1ccc(C(F)(F)F)cc1)N1[C@@H]2CNC[C@H]1C2c1ccc(-c2ccccc2F)cc1 (stereo not given in full) | 0.598
O=C(C1CCCCC1)N1CC(=O)N2[C@H](CO)[C@H](c3ccc(C#CCc4ccccc4)cc3)[C@@H]2C1 | -0.558
CCc1csc(N2[C@@H](C#N)[C@H](c3ccc(-c4ccc(F)cc4)cc3)[C@@H]2CO)n1 | 4.83
N#C[C@H]1[C@H](c2ccc(C#Cc3ccccc3F)cc2)[C@H](CO)N1C(=O)C1CCC1 | 2.22
Cn1cnc(S(=O)(=O)N2CCCCN3[C@H](CO)[C@H](c4ccc(-c5cccc(F)c5)cc4)[C@H]3C2)c1 | -1.28
